Screening data from PubChem.
D2 ag-1: Beta-Arrestin HTS for Positive Allosteric Modulators of the Human D2 Dopamine Receptor: Agonists | DiscoveRx PathHunter D2 beta-arrestin, luminescence, 90 min; 100% = 57 uM dopamine signal | activation, % (test concentration not listed) | 360,000 tested, 0.084% active | AID 624465, 2012; in the data active = activation above about 40%; inconclusive = between about 15% and that limit
Target sequence (P14416 whole entry, looked up): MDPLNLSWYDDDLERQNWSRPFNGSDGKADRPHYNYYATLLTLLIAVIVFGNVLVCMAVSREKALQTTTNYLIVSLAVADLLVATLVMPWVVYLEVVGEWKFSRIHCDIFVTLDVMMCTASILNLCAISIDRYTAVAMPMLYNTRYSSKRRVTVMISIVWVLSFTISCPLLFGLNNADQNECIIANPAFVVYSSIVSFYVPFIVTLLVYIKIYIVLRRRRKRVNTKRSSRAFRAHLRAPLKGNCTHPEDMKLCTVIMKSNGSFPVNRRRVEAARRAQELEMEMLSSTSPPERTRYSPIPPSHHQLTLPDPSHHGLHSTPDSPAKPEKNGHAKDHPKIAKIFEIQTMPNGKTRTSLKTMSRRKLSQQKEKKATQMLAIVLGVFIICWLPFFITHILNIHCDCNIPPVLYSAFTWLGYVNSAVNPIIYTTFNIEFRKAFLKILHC
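DiscoveRx PathHunter D2 beta-arrestin cells (2,100/well) attached overnight, then compound-stimulated 90 min at 37 C in HBSS/10 mM HEPES/0.1% Tween-20 buffer; beta-galactosidase complementation read by luminescence after 1 h at ambient temperature. Dopamine 57 uM final (EC100) as control.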
D2 antag: HTS Assay for Allosteric Antagonists of the Human D2 Dopamine Receptor: Primary Screen for Antagonists; D(2) dopamine receptor (Homo sapiens), P14416; HEK293 TREx D2 cells, calcium flux, dopamine EC80; inhibition, % at 10 µM; 340,000 tested, 2% active; AID 485344, 2010; in the data active = inhibition above about 30%; inactive = below that, where a call was filed; note: 0% is about no effect
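HEK293 T-REx D2 cells, tet-induced, calcium dye no-wash. Cpd pintool add, 180 s kinetic, then EC80 DA, 180 s kinetic. Ca flux read.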
D2 PAM-1: HTS Assay for Positive Allosteric Modulators of the Human D2 Dopamine Receptor: Primary Screen for Potentiators | potentiation, % at 10 µM | HEK293 T-REx D2, calcium flux, EC20 dopamine potentiation | 340,000 tested, 0.34% active;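 active = potentiation over 3 SD above the plate norm, cut at about 30% in these data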; note: 0% is about no effect
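Using a no-wash calcium dye in inducible, force-coupled HEK293 Trex cells expressing D2, we tracked fluorescence each second for 180 s after compound, then for 180 s after EC20 dopamine to detect augmented signalling.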
D2 PAM-2: Beta-Arrestin HTS for Positive Allosteric Modulators of the Human D2 Dopamine Receptor: Potentiators. D(2) dopamine receptor (Homo sapiens), P14416. DiscoveRx D2 beta-arrestin cells, luminescence, 90 min; 100% = 57 uM dopamine signal. potentiation, % (no concentration beside the values). 360,000 tested, 0.23% active. AID 624464, 2012; in the data active = potentiation above about 50%; inconclusive = mostly about 30% to 49%
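D2 cells co-treated with compound plus 50 nM dopamine (EC20) for 90 min at 37 deg C to detect potentiation. Beta-arrestin recruitment was read as enzyme-fragment luminescence after 1 h at ambient temperature. Full response was set by 57 uM dopamine.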
D2 ag-2: HTS Assay for Allosteric Agonists of the Human D2 Dopamine Receptor: Primary Screen for Agonists | D(2) dopamine receptor (Homo sapiens), P14416 | HEK293 T-REx D2 cells, calcium flux agonist mode | activation, % at 2 µM | 340,000 tested, 0.53% active | AID 485358, 2010;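 active = activation over 3 SD above normal in the single-dose calcium agonist read, cut at about 30% in these data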; note: 0% is about no effect
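Tetracycline-induced HEK293 T-REx cells with force-coupled D2 receptor, plated overnight at 30 C, loaded with no-wash calcium dye. After a 10 s baseline, compound was pin-added and calcium flux read kinetically for 180 s; calcium rises flagged agonists.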
D3 ag: qHTS of D3 Dopamine Receptor Agonist: D3 Dopamine Receptor B-arrestin Agonist Confirmatory Assay; shares compounds with D2 ag-2; DiscoveRx D3 beta-arrestin cells, luminescence, 90 min; Potency, µM (highest dose often 76.9 µM), for inactives: at the top dose activation, actives largely listed as activators; 2,300 tested, 4% active;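 note: potency is the fitted concentration of half-maximal effect; 100% = dopamine control response; nearly all actives have a fitted effect of over 70% in size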
D2 ag-3: qHTS of D3 Dopamine Receptor Agonist: D2 Dopamine Receptor B-arrestin Agonist Counterscreen | AID 720507, 2013 | Potency, µM (top dose mostly 76.9 µM), for the others: at the highest dose activation, actives largely listed as activators | shares compounds with D2 ag-2 | DiscoveRx PathHunter D2 beta-arrestin, luminescence, 90 min; response scale: percent relative to full dopamine signal | 2,300 tested, 5.9% active; note: potency is the fitted concentration of half-maximal effect; % of control where 0% means no effect; nearly all actives have a fitted effect of over 70% in size
* marks the source's active call; other numbers are inactive results; ? = inconclusive; · = no result given. An excerpt weighted towards active compounds, which were near 2.4% of everything screened. Unless noted, calls come from the whole dose curve; as a rule, active = well fitted activation curve with a large enough effect; inconclusive = small, poorly fitted or top-dose-only effect; inactive = flat fitted curve, though single readings scatter.

SMILES	D2 ag-1	D2 antag	D2 PAM-1	D2 PAM-2	D2 ag-2	D3 ag	D2 ag-3
Nc1nc(CN2CCN(c3ccccc3F)CC2)nc(Nc2ccc3c(c2)OCCO3)n1	?	54.0*	-19.3	18.2	72.1*	8.5%	?
CCOc1ccc(NC(=O)CN(C)C(=O)CC2CCCCC2)cc1OCC	3.3	2.7	-10.9	-1.3	0.0	·	·
CCCOC(=O)c1cccc(NC(=O)CSc2nnc3cc(C)c4ccccc4n23)c1	·	·	18.5	·	-1.8	·	·
Cc1ccc(/C=C/C(=O)Nc2ccc3nc(N4CCC(C)CC4)cc(C)c3c2)cc1	·	·	-5.2	·	·	·	·
N#CC1(NC(=O)CN2CCc3ccccc3C2)CCCC1	3.6	8.1	-31.8	-0.5	15.8	1.3%	9.8%
CC(NC(=O)CN1CCN(c2ncccn2)CC1)c1ccc(F)cc1 (stereo not given)	7.6	15.6	-16.4	-31.8	60.1*	10.6%	18.6%
COc1ccc(-n2nc(C(=O)N3CCN(c4cccc(C)c4)C(C)C3)c3c4ccccc4n(C)c3c2=O)cc1Cl (stereo not given)	·	·	-3.2	·	0.1	·	·
C=C(C)C(=O)Nc1nnc(-c2ccccc2C)s1	-1.0	52.4*	10.3	-23.2	-0.4	-4.9%	-3.8%
Nc1ccc2nc3c(=O)n(C4CCCCC4)c(=O)[nH]c3nc2c1	2.7	·	-7.4	17.1	·	·	·
CCOc1ccc(CC(=N)C2=C(O)CC(C)(C)CC2=O)cc1OCC	-3.6	-16.0	2.6	-5.0	1.0	·	·
COc1cc(-c2cc(C(=O)Nc3c(Cl)cc(Cl)cc3Cl)c3ccccc3n2)cc(OC)c1OC	-5.1	5.1	7.3	-14.3	0.2	·	·
Cn1cc(CNCc2ccc(-n3cccn3)cc2)c(-c2ccccc2F)n1	?	44.2*	-21.7	-9.6	45.5*	27.4%	?
CCOC(=O)N1CCC(NCCNC(=O)c2cccs2)CC1	7.9	5.7	·	-26.0	6.0	-9.3%	10.6%
CCOc1ccc(-n2c(=S)sc3c(=O)[nH]c(SCC(=O)NCc4ccco4)nc32)cc1	-0.4	45.2*	-4.2	-6.9	0.0	-0.4%	-2.7%
COc1ccccc1/C=C/CN1CCN(c2ccccc2)CC1	11.9	76.8*	-25.8	6.8	76.7*	4.4%	?
CC(C)c1cccc(C(C)C)c1OC(=O)[C@H]1OC(c2ccc(Br)cc2)=C[C@@H]1c1ccc(Br)cc1	5.4	0.8	7.7	7.1	0.9	14.1%	5.4%
O=C(CSC1=N/C(=C/c2ccc(Cl)c(Cl)c2)C(=O)N1c1ccccc1F)NC1CC1	-4.9	52.1*	8.3	15.3	0.7	20.4%	5.2%
CCn1c(=O)cc(OCC(=O)N2CCN(c3cccc(Cl)c3)CC2)c2ccccc21	·	·	-4.9	·	0.5	·	·
CCCCN(C)S(=O)(=O)c1cc2c(cc1Br)CCN2C(=O)C1CC1	0.4	·	·	-13.2	·	·	·
O=C(Cc1ccccc1)NNC(=S)Nc1ccc(Cl)cc1	-6.7	4.6	-19.8	-19.4	44.3*	0.8%	-3.8%
OC(CN1CCN(c2ccccn2)CC1)Cn1c2ccc(Cl)cc2c2cc(Cl)ccc21 (stereo not given)	-5.8	-2.8	3.0	-1.2	9.3	·	·
COc1ccc(S(=O)(=O)NCCc2csc(-c3ccc(F)cc3)n2)cc1F	·	·	-8.6	·	0.6	·	·
CC(C)=CC(=O)N1CC[C@@H](N2CCN(c3ccccc3F)CC2)[C@H](O)C1	43.1*	46.3*	-15.0	6.3	79.8*	21.4%	?
O=C(c1ccc(Br)o1)N1CCN(Cc2ccc3c(c2)OCO3)CC1	2.0	58.4*	-23.0	-13.7	70.0*	-4.0%	10.1%
CCOC(=O)C1(CC2CC2)CCN(Cc2cnc(N(C)C)s2)CC1	2.2	67.8*	-32.7	-3.2	74.9*	-4.9%	9.5%
SMILES	D2 ag-1	D2 antag	D2 PAM-1	D2 PAM-2	D2 ag-2	D3 ag	D2 ag-3
Cc1ccc(S(=O)(=O)Nc2ccc3c(c2)nc(CCN2CCN(c4ccccn4)CC2)n3C)cc1	6.5	51.2*	-6.5	-25.4	0.0	8.2%	25.4%
CN(CCOc1ccc(Cl)cc1)Cc1cccc(S(=O)(=O)N(C)C)c1	12.8	48.3*	-37.1	-7.8	70.1*	7.08µM*	?
CC1(C)Cc2cccc(OCC(O)CN3CCN(c4ccccn4)CC3)c2O1 (stereo not given)	?	60.3*	-25.3	-4.0	72.3*	?	?
COc1ccc(C(CNC(=O)c2cccc(S(=O)(=O)Nc3ccccc3OC)c2)N2CCCC2)cc1 (stereo not given)	0.2	-8.3	-28.8	-34.3	1.1	·	·
Cc1ccc(Nc2c(-c3cc(Br)ccc3F)nc3cc(C)ccn23)cc1	·	·	7.1	·	-2.1	·	·
COc1cc2c(cc1OC)C(COc1cc(C)cc(C)c1)N(C(=O)COc1ccccc1)CC2 (stereo not given)	·	·	-4.5	·	0.4	·	·
CCOC(=O)C1CCN(C(=O)Cn2c(=O)cc(C)c3c(C)nn(C)c32)CC1	·	·	7.0	·	-0.1	·	·
O=C(C1CCCN(S(=O)(=O)c2cccc3cccnc23)C1)N1CCN(c2ccccc2F)CC1 (stereo not given)	-0.2	37.0*	-10.8	1.5	26.8	-6.0%	?
c1ccc(C2CCC(N3CCN(c4ccccc4)CC3)CC2)cc1 (stereo not given)	-3.4	-3.9	-19.5	-28.6	64.0*	4.5%	9.3%
O=C(Cn1c(=O)oc2ccccc21)NCc1cccc(Cl)c1	·	·	·	·	-0.2	·	·
O=S(=O)(c1ccc(F)cc1)N1CCc2ccccc21	1.1	36.0*	3.4	6.9	8.4	4.3%	2.2%
CC(C)(C)CC(C)(C)c1ccc(O)c(CN2CCN(CCC#N)CC2)c1	-0.9	4.2	-3.6	-19.3	-0.1	·	·
O=C(Nc1ccc(Cl)cc1)c1ccc2ncsc2c1	?	40.1*	-19.5	-5.5	-0.4	·	·
